How the values were obtained:
Format in all cases: functional
Plasmodium falciparum [1] = experiment: GSK_TCMDC: Inhibition of Plasmodium falciparum 3D7 in whole red blood cells, using parasite LDH activity as an index of growth. Test compounds present at 2uM
Plasmodium falciparum [2] = experiment: GSK_TCMDC: Inhibition of Plasmodium falciparum Dd2 in whole red blood cells, using parasite LDH activity as an index of growth. Test compounds present at 2uM
HepG2 = experiment: GSK_TCMDC: Percent inhibition of human HepG2 cell line. Test compounds present at 10uM.

Row | SMILES | Inhibition (Plasmodium falciparum [1]) [%] | Inhibition (Plasmodium falciparum [2]) [%] | Inhibition (HepG2) [%]
1 | CCNc1cc(C(=O)N[C@@H](Cc2ccccc2)[C@H](O)CNC(C)C)cc(N2CC(c3ccccc3)CCS2(=O)=O)c1 (stereo not given in full) | 98 | 99 | 0
2 | O=C(O)C(F)(F)F.O=S(=O)(NC1CCN(c2ccnc3cc(Cl)ccc23)C1)c1ccc(C(F)(F)F)cc1 (stereo not given) | 100 | 98 | 20
3 | Cc1cc(NCCc2ccccc2)nc(NC(=N)Nc2cccc(F)c2)n1 | 91 | 0 | 0
4 | COc1cc(C(=O)N2CCC(CCN3CCC4(CC3)CN(S(C)(=O)=O)c3ccccc34)CC2Cc2ccc(Cl)c(Cl)c2)cc(OC)c1OC.Cl (stereo not given) | 100 | 99 | 29
5 | O=C1C(c2ccccc2)=C(Nc2cccc([N+](=O)[O-])c2)c2ccccc21 | 88 | 88 | 0
6 | COc1ccc2nccc([C@@H](O)CN3CCC(NCc4ccc5c(c4)NC(=O)CS5)CC3)c2n1.O=C(O)C(=O)O | 100 | 34 | 1
7 | Cc1ccnc(NC(c2cccc(OCc3ccccc3)c2)c2ccc3cccnc3c2O)c1 (stereo not given) | 95 | 88 | 26
8 | CC(C)(C)c1ccc(-c2cc(C(=O)N[C@@H](CO)C(=O)O)on2)cc1.CC(C)(C)c1ccc(-c2nocc2C(=O)N[C@@H](CO)C(=O)O)cc1 | 87 | 0 | 1
9 | COc1ccc(O)c(C(=O)c2cc(C(=O)NC3CCCCC3)c(=O)n(C3CCCCC3)c2)c1 | 99 | 62 | 8
10 | COc1cccc(C2=CC(c3ccccc3)n3ncc(C(=O)Nc4ccc(Cl)cc4)c3N2)c1 (stereo not given) | 88 | 28 | 7
11 | COc1cccc(C(=O)NCCc2cccc(Cl)c2)c1Oc1ccccc1 | 97 | 90 | 28
12 | CSC1=NC(=Nc2c(C)cccc2C)C2(CCC(C(C)(C)C)CC2)N1c1ccc(O)cc1.I (stereo not given) | 97 | 93 | 5
13 | CCN(CC)C(=O)C1CCN(C(C(=O)N2CCN(CC(=O)N3CCCC3)CC2)c2cc3ccccc3o2)CC1 (stereo not given) | 98 | 4 | 0
14 | CCc1cn2c3c(cc(C(=O)N[C@@H](Cc4ccccc4)[C@H](O)CNC4CCOCC4)cc13)N(C)S(=O)(=O)C2.O=CO | 99 | 98 | 13
15 | CCCNC(=O)Nc1cc2cc(-c3cccc(CN4CCCCC4)c3)ccc2n2c(C)nnc12 | 100 | 50 | 60
16 | COc1cc(Cc2c(C)nc3nc(N)nc(N)c3c2C)c(Br)c(OC)c1OC.Cl | 93 | 0 | 44
17 | O=c1c(Br)ccccc1Br | 94 | 41 | 98
18 | Cc1cc(C(=O)Nc2ccc(-c3nc4ccccc4[nH]3)cc2)ccc1[N+](=O)[O-] | 100 | 47 | 55
19 | O=C(Nc1ccc(Cl)cc1)c1ccc(CN2CCCN(Cc3ccccc3)CC2)cc1.O=C(O)C(F)(F)F | 96 | 2 | 46
20 | CCCNCc1ccc(-c2ccc(CN(CCOC)C(=O)CC3CCCC3=O)cc2)nc1.O=C(O)C(F)(F)F (stereo not given) | 93 | 9 | 5

Row | SMILES | Inhibition (Plasmodium falciparum [1]) [%] | Inhibition (Plasmodium falciparum [2]) [%] | Inhibition (HepG2) [%]
21 | CC(C)CCNC(=O)[C@@H]1[C@H]2C(=O)N(C3CCCCC3)C(=O)[C@H]2[C@H]2C=C[C@@H]3C(c4ccc(C(C)(C)C)cc4)=NO[C@@H]3N21 | 96 | 48 | 0
22 | Cc1c(CCc2cccc(F)c2F)[nH]c2ccccc2c1=O | 91 | 90 | 41
23 | Br.N=C1N=C(N)NC2(CCCCC2)N1OCCOc1ccc(Cc2ccccc2)cc1 | 86 | 22 | 34
24 | NCc1ccc(CNCc2cccc(-c3cccc(-c4nc5cc(F)ccc5[nH]4)c3)c2)cc1.O=C(O)C(F)(F)F | 100 | 34 | 15
25 | CC(C)N1CCC(NC(=O)N2CCCN(c3ncnc4cc(-c5ccc(Cl)cc5)sc34)CC2)CC1.O=C(O)C(F)(F)F | 81 | 7 | 6
26 | CCCN(CC1CC1)c1ncc(-c2cccc(CNCc3ccccc3O)c2)cn1 | 97 | 98 | 15
27 | Fc1ccc(Nc2nnc(CNC3CCN(Cc4ccc(Cl)c(Cl)c4)CC3)[nH]2)cc1 | 100 | 36 | 18
28 | Cc1cc(N2CCCC2)nc(Nc2ccc(NC(=O)COc3ccccc3)cc2)n1 | 100 | 86 | 43
29 | CCC[C@@H]([C@@H](CC(C)C)C(=O)N[C@@H](CCCCNC(=O)OCc1ccccc1)C(=O)Nc1ncccn1)N(O)C=O | 100 | 98 | 3
30 | COc1cc2c(cc1OCCN1CCC(N3CCCCC3)CC1)N(C(=O)/C=C/c1ccccc1Cl)CC2 | 100 | 41 | 36
31 | NC(=O)c1cc(-c2ccccc2)cc2c(C3CCC(NCc4ccccc4)C3)c[nH]c12 (stereo not given) | 95 | 30 | 99
32 | O=C(Nc1cccc(C(F)(F)F)c1)c1ccc(S(=O)(=O)NCC2CCN(CC3CCCCC3)CC2)cc1.O=C(O)C(F)(F)F | 100 | 49 | 24
33 | Cc1cccc2nc(-c3ccc(-c4ccc(NC(=O)Nc5ccsc5)cc4)cc3)[nH]c12 | 100 | 70 | 49
34 | CC(C)(C)CCN1CCC(CNC(=O)c2cc(-c3cccc(C(F)(F)F)c3)cs2)C1.O=C(O)C(F)(F)F (stereo not given) | 93 | 13 | 47
35 | Oc1ccc2ccccc2c1C=NNc1nc(=Nc2ccccc2)nc(N2CCOCC2)[nH]1 | 100 | 49 | 66
36 | Clc1ccc2c(NCc3ccccn3)ccnc2c1 | 99 | 99 | 0
37 | CC(=O)Nc1ccc2[nH]cc(C3CCN(CCC4CCN(C(=O)/C=C/c5ccc(Cl)c(Cl)c5)CC4)CC3)c2c1 | 95 | 7 | 13
38 | Cc1ccccc1C1CCN(C2CCC(NC(=O)c3ccc(-c4ccccc4)s3)CC2)CC1 (stereo not given) | 100 | 84 | 26
39 | CCOc1ccc(C(C)NC(=O)c2ccc(OC)c(Br)c2)cc1OCC (stereo not given) | 100 | 100 | 9
40 | O=C(N[C@@H](CC1CCCCC1)C(=O)NCCN1CCCCC1)c1ccc(O)c(-c2cccc(C(F)(F)F)c2)c1 | 99 | 97 | 0

Row | SMILES | Inhibition (Plasmodium falciparum [1]) [%] | Inhibition (Plasmodium falciparum [2]) [%] | Inhibition (HepG2) [%]
41 | Cc1cccc(C(=O)Nc2ccnc(N(C)CCCN(C)Cc3cccc(O)c3)c2)c1.O=C(O)C(F)(F)F | 94 | 71 | 27
42 | CS(=O)(=O)Nc1cccc(-c2cnc3[nH]cc(-c4cccc(CN)c4)c3c2)c1 | 96 | 82 | 25
43 | CCN(Cc1ccccc1)C1CCN(Cc2cc(Br)ccc2O)CC1.O=C(O)C(=O)O | 97 | 97 | 6
44 | CC(O)C1CCCCN1C(=O)c1ccc(-c2ccc(-c3nc4cc(F)ccc4[nH]3)cc2)cc1 (stereo not given) | 100 | 99 | 43
45 | COc1ccc2nc(-c3ccc(C(=O)NCCCN4CCN(c5cc(Cl)ccc5OC)CC4)cc3)[nH]c2c1 | 97 | 53 | 0
46 | Fc1ccc2[nH]c(-c3ccc(-c4cccc(CN5CCCCC5)c4)cc3)nc2c1.O=C(O)C(F)(F)F | 100 | 100 | 10
47 | CN(C)CCN(Cc1ccccc1)c1ccc([N+](=O)[O-])cc1C(F)(F)F.O=C(O)C(F)(F)F | 96 | 89 | 40
48 | CCc1ccc(CN(Cc2ccc(C)cc2)Cc2ccc(NC(C)=O)cc2)cc1 | 89 | 79 | 6
49 | Cc1noc(C)c1-c1cccc(CNCc2ccc(-c3ccc(-c4nc5cc(F)ccc5[nH]4)cc3)cc2)c1.O=C(O)C(F)(F)F | 100 | 92 | 23
50 | CC(C)NCc1ccc(-c2ccc(-c3nc4cc(C(F)(F)F)ccc4[nH]3)cc2)cc1.O=C(O)C(F)(F)F | 100 | 98 | 16
51 | O=C(Nc1cccc(CN2CCCN(Cc3ccc(O)cc3)CC2)c1)c1ccc(Cl)c(Cl)c1.O=C(O)C(F)(F)F | 100 | 81 | 22
52 | O=C(O)C(F)(F)F.c1cncc(CCNCc2ccc(-c3cccc(-c4nc5ccccc5[nH]4)c3)cc2)c1 | 100 | 99 | 39
53 | CC(C)CCNCc1ccc(OCc2cccc(C(=O)Nc3ccccc3)c2)c(I)c1.O=C(O)C(F)(F)F | 100 | 59 | 25
54 | CC(C)NCc1cccc(-c2ccc(NS(=O)(=O)c3cccc4cccnc34)cc2)c1.O=C(O)C(F)(F)F | 90 | 10 | 21
55 | COc1c(OC)c(OC)c2ccccc2c1CNCCCCCCNCc1c(OC)c(OC)c(OC)c2ccccc12.Cl | 100 | 71 | 99
56 | O=S(=O)(c1cccc(Br)c1)N1CCCCC(c2ccc(C(F)(F)F)cc2)=N1 | 91 | 92 | 30
57 | COc1ccc2ncc(F)c([C@@H](O)CN3CCC(NCc4cc5c(cn4)OCS5)CC3)c2c1.Cl | 100 | 98 | 16
58 | CCn1ccc2c(N3CCCC3=O)cc(C(=O)N[C@@H](Cc3ccccc3)[C@H](O)CNC3CCCCC3)cc21 | 99 | 98 | 12
59 | CCCCc1cc(NCc2ccncc2)nc(Nc2ccccc2)n1 | 96 | 4 | 0
60 | CCOC(=O)C(CO)NC(=O)c1ccc([N+](=O)[O-])o1 (stereo not given) | 96 | 2 | 0
